# Inconclusive results are not listed. A call without a number means that no potency is given here. Activity calls are given as the source filed them. The call rests on the fitted dose curve.
# Target: Acetylcholinesterase (Homo sapiens) (UniProt P22303)
# Experiment: Acetylcholinesterase (AChE) small molecule antagonists: fluorescence cell-based qHTS assay (AID 1347398); further: nearly all actives have a fitted effect of over 50% in size; further: potency means the concentration at half of the fitted maximal effect
# Conditions: SH-SY5Y cells; Potency: AChE activity; outcome: AChE activity; series mostly up to 115 µM
# How it was run: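 Thiocholine generated from acetylthiocholine by SH-SY5Y cell AChE is detected with Thiolite Green (Ex/Em 490/520 nm) after 40 min at room temperature, following 30 min compound pretreatment at 37 C.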
# Sequence of Acetylcholinesterase (Homo sapiens) (P22303 whole entry, looked up): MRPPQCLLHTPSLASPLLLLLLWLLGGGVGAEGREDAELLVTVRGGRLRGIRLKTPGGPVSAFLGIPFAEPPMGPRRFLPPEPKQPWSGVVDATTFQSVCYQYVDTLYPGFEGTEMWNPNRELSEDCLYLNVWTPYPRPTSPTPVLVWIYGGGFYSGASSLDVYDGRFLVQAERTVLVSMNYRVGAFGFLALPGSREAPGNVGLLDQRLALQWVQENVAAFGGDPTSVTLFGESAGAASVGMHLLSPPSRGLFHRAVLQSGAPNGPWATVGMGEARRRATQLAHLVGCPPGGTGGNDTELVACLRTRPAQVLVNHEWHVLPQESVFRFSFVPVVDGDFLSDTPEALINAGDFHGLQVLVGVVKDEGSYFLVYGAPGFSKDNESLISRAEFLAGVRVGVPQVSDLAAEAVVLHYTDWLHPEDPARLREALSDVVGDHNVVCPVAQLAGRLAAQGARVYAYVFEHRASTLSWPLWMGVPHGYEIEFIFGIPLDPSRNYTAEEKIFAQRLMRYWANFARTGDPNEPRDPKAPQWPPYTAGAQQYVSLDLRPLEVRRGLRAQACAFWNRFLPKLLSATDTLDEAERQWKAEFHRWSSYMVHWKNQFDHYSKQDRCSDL
Compound,Potency,"activity change, negative = inhibition"
O=C(O)C1(C(=O)Nc2ccc(Cl)cc2Cl)CC1,inactive,
CCCCCCCC/C=C\CCCCCCCCCCCC(=O)O,inactive,
O=C(OOC(=O)c1ccccc1)c1ccccc1,inactive,
CS(C)=O,inactive,
Cc1nc2ccccc2n1Cc1ccc(Cl)cc1,inactive,
CCNC(=O)NCCCOc1cccc(CN2CCCCC2)c1,inactive,
CN[C@H]1CC[C@@H](c2ccc(Cl)c(Cl)c2)c2ccc(S(N)(=O)=O)cc21,35.6 µM (active),
CC1CCCO1 (stereo not given),inactive,
CCO[Si](CCCSSSSCCC[Si](OCC)(OCC)OCC)(OCC)OCC,inactive,
CC(C(=O)O)c1ccc(C(=O)c2ccccc2)s1 (stereo not given),inactive,
CC1CCN(CCCC(=O)c2ccc(F)cc2)CC1,inactive,
CCN1CCCC1CNC(=O)c1cc(S(N)(=O)=O)ccc1OC (stereo not given),inactive,
O=C1C(O)=C(O)C(=O)C(O)=C1O,inactive,
COc1ccc(-c2cc(=O)c3c(O)cc(O[C@@H]4O[C@H](CO[C@@H]5O[C@@H](C)[C@H](O)[C@@H](O)[C@H]5O)[C@@H](O)[C@H](O)[C@H]4O)cc3o2)cc1O,inactive,
C=CC(C)(O)CC/C=C(\C)CCC=C(C)C (stereo not given),inactive,
[O-][n+]1cccc(/C(Cl)=N/OC[C@@H](O)CN2CCCCC2)c1,inactive,
CN1CCC(=C2c3ccccc3CC(=O)c3sccc32)CC1,inactive,
CC1(C)CCC(C)(C)c2cc(C(=O)Nc3ccc(C(=O)O)cc3)ccc21,inactive,
CCC(CN)=C(c1ccccc1)c1ccccc1,inactive,
CC(=O)O[C@@H]1CC2CCC1(C)C2(C)C (stereo not given in full),inactive,

Compound,Potency,"activity change, negative = inhibition"
COC(=O)C1=C(C)NC(C)=C(C(=O)OCCN2CCN(C(c3ccccc3)c3ccccc3)CC2)C1c1cccc([N+](=O)[O-])c1 (stereo not given),inactive,
CCCCCCOC(=O)CC(CC(=O)OCCCCCC)(OC(=O)CCC)C(=O)OCCCCCC,inactive,
Cc1c(C(=O)NCCO)[n+](=O)c2ccccc2n1[O-],inactive,
CC(C)(C)c1csc(-c2cc3cc(OCc4ccccc4CC(=O)O)ccc3o2)n1,inactive,
CC(=O)Oc1cc2c(s1)CCN(C(C(=O)C1CC1)c1ccccc1F)C2 (stereo not given),inactive,
CCCCCCCCCCCCCCCCCCNC(=O)OC1CCN(C(=O)OC[C@H](COC(=O)N(Cc2cccc[n+]2CC)C(=O)c2ccccc2OC)OC)CC1,inactive,
S=c1[nH]c2ccccc2s1,inactive,
COc1c(Br)cc(Br)c(C)c1Br,inactive,
CCCCCCCCCCCCCC=O,,1.81% [at 10.5 µM] (inactive)
Cc1cc(C)c(C=O)c(C)c1,inactive,
CCNS(=O)(=O)c1ccc(C)cc1,inactive,
O=C(NS(=O)(=O)/C=C/c1cccs1)c1ccc(F)cc1Br,inactive,
CO[Si](C)(OC)c1ccccc1,inactive,
COCCCOCCCOC,inactive,
CCCCCCCC[N+](CCCCCCCC)(CCCCCCCC)CCCCCCCC,70.9 µM (active),
Cc1ccc(Nc2ccc(O)c3c2C(=O)c2ccccc2C3=O)cc1,inactive,
Cc1cc2c(cc1C(F)(F)F)N(C(=O)Nc1ccc(Oc3cccnc3C)nc1)CC2,inactive,
Nc1cc(C(=O)O)ccc1Cl,inactive,
CCCCCCCCCCCC[N+](C)(C)CCCCCCCCCCCC,63.3 µM (active),
Cc1cccc(Br)c1,inactive,

# Target: Acetylcholinesterase (Homo sapiens) (UniProt P22303)
# Experiment: Acetylcholinesterase (AChE) small molecule antagonists: enzyme-based qHTS assay with human liver microsomes (AID 1347399); further: nearly all actives have a fitted effect of over 60% in size
# Conditions: Potency: qHTS inhibition; outcome: qHTS inhibition; series mostly up to 115 µM
# How it was run: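 Recombinant human AChE (50 mU/mL in the enzyme mix) and human liver microsomes (0.25 mg/mL final) were preincubated with compound and NADPH (0.25 mg/mL final) for 30 min at 37 C. Acetylthiocholine/DTNB was then added; thiocholine was read colorimetrically after 10 min at room temperature.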
Compound,Potency,"activity change, negative = inhibition"
O=C(O)C1(C(=O)Nc2ccc(Cl)cc2Cl)CC1,inactive,
CCCCCCCC/C=C\CCCCCCCCCCCC(=O)O,inactive,
O=C(OOC(=O)c1ccccc1)c1ccccc1,inactive,
CS(C)=O,inactive,
Cc1nc2ccccc2n1Cc1ccc(Cl)cc1,inactive,
CCNC(=O)NCCCOc1cccc(CN2CCCCC2)c1,inactive,
CN[C@H]1CC[C@@H](c2ccc(Cl)c(Cl)c2)c2ccc(S(N)(=O)=O)cc21,inactive,
CC1CCCO1 (stereo not given),inactive,
CCO[Si](CCCSSSSCCC[Si](OCC)(OCC)OCC)(OCC)OCC,inactive,
CC(C(=O)O)c1ccc(C(=O)c2ccccc2)s1 (stereo not given),inactive,
CC1CCN(CCCC(=O)c2ccc(F)cc2)CC1,inactive,
CCN1CCCC1CNC(=O)c1cc(S(N)(=O)=O)ccc1OC (stereo not given),inactive,
O=C1C(O)=C(O)C(=O)C(O)=C1O,inactive,
COc1ccc(-c2cc(=O)c3c(O)cc(O[C@@H]4O[C@H](CO[C@@H]5O[C@@H](C)[C@H](O)[C@@H](O)[C@H]5O)[C@@H](O)[C@H](O)[C@H]4O)cc3o2)cc1O,inactive,
C=CC(C)(O)CC/C=C(\C)CCC=C(C)C (stereo not given),inactive,
[O-][n+]1cccc(/C(Cl)=N/OC[C@@H](O)CN2CCCCC2)c1,inactive,
CN1CCC(=C2c3ccccc3CC(=O)c3sccc32)CC1,inactive,
CC1(C)CCC(C)(C)c2cc(C(=O)Nc3ccc(C(=O)O)cc3)ccc21,inactive,
CCC(CN)=C(c1ccccc1)c1ccccc1,inactive,
CC(=O)O[C@@H]1CC2CCC1(C)C2(C)C (stereo not given in full),inactive,

Compound,Potency,"activity change, negative = inhibition"
COC(=O)C1=C(C)NC(C)=C(C(=O)OCCN2CCN(C(c3ccccc3)c3ccccc3)CC2)C1c1cccc([N+](=O)[O-])c1 (stereo not given),inactive,
CCCCCCOC(=O)CC(CC(=O)OCCCCCC)(OC(=O)CCC)C(=O)OCCCCCC,inactive,
Cc1c(C(=O)NCCO)[n+](=O)c2ccccc2n1[O-],inactive,
CC(C)(C)c1csc(-c2cc3cc(OCc4ccccc4CC(=O)O)ccc3o2)n1,inactive,
CC(=O)Oc1cc2c(s1)CCN(C(C(=O)C1CC1)c1ccccc1F)C2 (stereo not given),inactive,
CCCCCCCCCCCCCCCCCCNC(=O)OC1CCN(C(=O)OC[C@H](COC(=O)N(Cc2cccc[n+]2CC)C(=O)c2ccccc2OC)OC)CC1,inactive,
S=c1[nH]c2ccccc2s1,inactive,
COc1c(Br)cc(Br)c(C)c1Br,inactive,
CCCCCCCCCCCCCC=O,,-0.486% [at 10.5 µM] (inactive)
Cc1cc(C)c(C=O)c(C)c1,inactive,
CCNS(=O)(=O)c1ccc(C)cc1,inactive,
O=C(NS(=O)(=O)/C=C/c1cccs1)c1ccc(F)cc1Br,inactive,
CO[Si](C)(OC)c1ccccc1,inactive,
COCCCOCCCOC,inactive,
CCCCCCCC[N+](CCCCCCCC)(CCCCCCCC)CCCCCCCC,inactive,
Cc1ccc(Nc2ccc(O)c3c2C(=O)c2ccccc2C3=O)cc1,inactive,
Cc1cc2c(cc1C(F)(F)F)N(C(=O)Nc1ccc(Oc3cccnc3C)nc1)CC2,inactive,
Nc1cc(C(=O)O)ccc1Cl,inactive,
CCCCCCCCCCCC[N+](C)(C)CCCCCCCCCCCC,inactive,
Cc1cccc(Br)c1,inactive,

# Reference: PubChem BioAssay (Tox21)
